The supplement of paper PMC13380429

Experiments:
[1] = tested on: Vero E6 infected with SARS-CoV-2; experiment: morphology score (similarity to uninfected cells); higher = more like uninfected cells; settings: 24 h
[2] = tested on: Vero E6 infected with SARS-CoV-2; experiment: SARS-CoV-2 infection rate relative to infected DMSO; higher = more infection, active = 60 or less; settings: 24 h

Structure (SMILES)	morphology score [1]	SARS-CoV-2 infection rate [2]
COc1ccc(OC)c(C(O)C(C)N)c1 (stereo not given) [methoxamine] (10 µM)	-0.12	108% (inactive)
CCc1cc(C(C)=O)c(O)cc1OCCCCCC(C)(C)c1nn[nH]n1 (10 µM)	0.0736	100% (inactive)
C/C(O)=C(\C#N)C(=O)Nc1ccc(C(F)(F)F)cc1 [teriflunomide] (10 µM)	0.0341	108% (inactive)
CC(C)(C)NCC(O)COc1ccc(NC(=O)NC2CCCCC2)cc1 (stereo not given) [talinolol] (10 µM)	0.0728	106% (inactive)
Cc1ncc([N+](=O)[O-])n1CCO [metronidazole] (10 µM)	-0.0912	118% (inactive)
